Several values for one entry are separate records, joined by “and”; a condition that tells them apart may be missing. Identical values can stand only once. Inconclusive results are not listed. Activity calls are given as the source filed them. The call rests on the fitted dose curve; in most records, active means well fitted curve in the direction sought with a large enough effect; inconclusive means small, poorly fitted or top-dose-only effect, or another doubt; inactive means no such curve, though single readings can be large; an effect the other way counts as inactive or inconclusive.
Key:
[1] = target: Rap guanine nucleotide exchange factor 3 (Homo sapiens) (UniProt O95398); assay: Confirmatory qHTS for agonist of cAMP-regulated guanine nucleotide exchange factor 3 (EPAC1) (AID 1645881);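 further: EPAC1 catalysed release of BODIPY-GDP from Rap1B seen as fluorescence loss; 100% = effect of cAMP agonist control; nearly all actives have a fitted effect of over 75% in size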
Chain of Rap guanine nucleotide exchange factor 3 (Homo sapiens) (O95398 whole entry, looked up): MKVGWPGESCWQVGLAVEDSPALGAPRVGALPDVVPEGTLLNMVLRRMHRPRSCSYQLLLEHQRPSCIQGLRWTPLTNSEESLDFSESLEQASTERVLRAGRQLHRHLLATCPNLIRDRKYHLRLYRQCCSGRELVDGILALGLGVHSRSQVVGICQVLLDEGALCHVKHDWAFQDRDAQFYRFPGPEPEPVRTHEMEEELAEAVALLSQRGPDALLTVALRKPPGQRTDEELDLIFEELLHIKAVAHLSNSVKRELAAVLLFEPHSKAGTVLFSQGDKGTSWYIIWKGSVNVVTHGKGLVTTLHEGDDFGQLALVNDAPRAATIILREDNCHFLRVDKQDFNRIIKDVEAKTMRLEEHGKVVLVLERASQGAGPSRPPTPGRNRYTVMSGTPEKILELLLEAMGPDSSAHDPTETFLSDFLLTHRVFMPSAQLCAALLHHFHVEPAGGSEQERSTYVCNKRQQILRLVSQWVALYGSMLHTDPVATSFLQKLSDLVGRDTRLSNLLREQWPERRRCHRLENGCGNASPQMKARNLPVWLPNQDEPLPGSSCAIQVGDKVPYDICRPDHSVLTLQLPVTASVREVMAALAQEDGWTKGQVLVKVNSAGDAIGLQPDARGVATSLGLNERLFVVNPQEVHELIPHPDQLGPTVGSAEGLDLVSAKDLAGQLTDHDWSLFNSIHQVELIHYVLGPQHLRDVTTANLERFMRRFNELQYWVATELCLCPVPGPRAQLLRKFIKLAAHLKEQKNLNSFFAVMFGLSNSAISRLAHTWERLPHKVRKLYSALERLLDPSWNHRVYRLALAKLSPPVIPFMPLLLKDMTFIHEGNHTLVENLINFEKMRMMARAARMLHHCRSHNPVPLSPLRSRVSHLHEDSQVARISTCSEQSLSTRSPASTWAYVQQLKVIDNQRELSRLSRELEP

[2] = target: Rap guanine nucleotide exchange factor 4 (Homo sapiens) (UniProt Q8WZA2); assay: Confirmatory qHTS for agonist of cAMP-regulated guanine nucleotide exchange factor 4 (EPAC2) (AID 1645884);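 further: nucleotide exchange releases bodipy-GDP from Rap1 and this lowers its fluorescence; on the % scale 0 is the no-effect control and ±100 the full control effect; nearly all actives have a fitted effect of over 65% in size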
Chain of Rap guanine nucleotide exchange factor 4 (Homo sapiens) (Q8WZA2 whole entry, looked up): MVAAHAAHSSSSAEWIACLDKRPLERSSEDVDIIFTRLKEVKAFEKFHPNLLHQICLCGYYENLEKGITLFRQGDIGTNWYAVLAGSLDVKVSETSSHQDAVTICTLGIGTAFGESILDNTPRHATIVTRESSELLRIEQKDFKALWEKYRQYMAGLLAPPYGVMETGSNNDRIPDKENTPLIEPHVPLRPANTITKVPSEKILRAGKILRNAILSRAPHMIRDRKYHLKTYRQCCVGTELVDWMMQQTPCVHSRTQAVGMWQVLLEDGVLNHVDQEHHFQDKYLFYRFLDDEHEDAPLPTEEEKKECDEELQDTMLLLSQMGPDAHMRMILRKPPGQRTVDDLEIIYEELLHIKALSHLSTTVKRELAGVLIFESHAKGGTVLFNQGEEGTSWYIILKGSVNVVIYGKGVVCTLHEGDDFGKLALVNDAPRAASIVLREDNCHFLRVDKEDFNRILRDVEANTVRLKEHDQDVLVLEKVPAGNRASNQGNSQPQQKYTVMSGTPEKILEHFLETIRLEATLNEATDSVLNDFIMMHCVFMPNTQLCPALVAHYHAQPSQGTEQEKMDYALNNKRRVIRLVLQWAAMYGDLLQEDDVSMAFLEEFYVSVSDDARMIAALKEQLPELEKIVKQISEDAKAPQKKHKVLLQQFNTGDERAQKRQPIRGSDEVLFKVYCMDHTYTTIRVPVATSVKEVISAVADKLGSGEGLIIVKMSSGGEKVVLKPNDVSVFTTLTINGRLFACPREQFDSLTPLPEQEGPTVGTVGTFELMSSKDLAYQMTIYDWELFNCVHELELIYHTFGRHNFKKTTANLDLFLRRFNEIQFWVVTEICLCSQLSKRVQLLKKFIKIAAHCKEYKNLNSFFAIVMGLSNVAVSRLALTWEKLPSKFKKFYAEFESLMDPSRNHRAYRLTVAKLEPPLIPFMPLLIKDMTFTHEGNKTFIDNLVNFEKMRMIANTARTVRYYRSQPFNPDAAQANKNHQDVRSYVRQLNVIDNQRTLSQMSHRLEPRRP

[3] = target: Rap guanine nucleotide exchange factor 4 (Homo sapiens) (UniProt Q8WZA2); assay: Confirmatory qHTS for antagonist of cAMP-regulated guanine nucleotide exchange factor 4 (EPAC2) (AID 1645885); further: nearly all actives have a fitted effect of over 25% in size; further: potency means the concentration at half of the fitted maximal effect; on activity change, negative = inhibition: on the % scale 0 is the no-effect control and ±100 the full control effect
[4] = target: Rap guanine nucleotide exchange factor 3 (Homo sapiens) (UniProt O95398); assay: Counterscreen qHTS for antagonist of cAMP-regulated guanine nucleotide exchange factor 3 (EPAC1) (AID 1645888);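 further: fluorescence loss as bound BODIPY-GDP is released from Rap1B; % of control where 0% means no effect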
Procedure, shortened: (§1)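 Measured: fluorescence of BODIPY-GDP bound to Rap1B, which falls as exchange proceeds. Conditions include 50 uM competing GDP, 5 and 30 min reads, and a later cAMP challenge for antagonist detection.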

[5] = target: Rap guanine nucleotide exchange factor 3 (Homo sapiens) (UniProt O95398); assay: Counterscreen qHTS for agonist of cAMP-regulated guanine nucleotide exchange factor 3 (EPAC1) (AID 1645889); further: nearly all actives have a fitted effect of over 40% in size; further: potency means the concentration at half of the fitted maximal effect; on activation: % of control where 0% means no effect
Procedure, shortened: as §1

O=C(Nc1ccc(N2CCC(N3CCCCC3)CC2)c(C(=O)O)c1)c1ccc(Br)cc1
inactive: Potency [1] | Potency [2] | outcome [3] inactive; activator; fitted 1.6944 uM [at 12.7 µM] | Potency [4] | Potency [5]

Cc1nnc(-c2ccco2)c2cn(-c3cccc(Br)c3)nc12
inactive: Potency [1] | Potency [2] | Potency [3] | Potency [4] | Potency [5]

CC(=O)NC(C)(c1ccccc1)c1nc(-c2cccc(C(F)(F)F)c2)cs1 (stereo not given)
inactive: Potency [1] | Potency [2] | Potency [3] | Potency [4] | Potency [5]

COc1ccccc1NC(=O)CSc1sc2c(O)cc(=O)[nH]c2c1C#N
inactive: Potency [1] | activation [2] 3.66% [at 17.1 µM, percent relative to cAMP agonist control] | Potency [3] | activity change, negative = inhibition [4] 0.384% [at 30.8 µM] | activation [5] 12.5% [at 30.8 µM]

CCCCCCn1nc(C(=O)OCC(=O)c2c(N)n(C)c(=O)n(C)c2=O)c2ccccc2c1=O
inactive: Potency [1] | Potency [2] | Potency [3] | Potency [4] | Potency [5]

CN(CC(=O)Nc1cccc(F)c1)C(=O)c1cccc(-n2cccc2)c1
inactive: Potency [1] | activation [2] 6.22% [at 17.1 µM, percent relative to cAMP agonist control] | Potency [3] | activity change, negative = inhibition [4] -8.31% [at 30.8 µM] | activation [5] 14.1% [at 30.8 µM]

CCOc1cccc(CNc2ccc(O)cc2)c1OCc1ccccc1Cl
active: Potency [5] 44.7 nM and 79.4 µM
inactive: Potency [1] | Potency [2] | Potency [3] | Potency [4]

CC(/C=C1\SC(=S)N(CCC(=O)Nc2cccc(C(=O)O)c2)C1=O)=C\c1ccccc1
inactive: Potency [1] | activation [2] 9.03% [at 17.1 µM, percent relative to cAMP agonist control] | Potency [3] | activity change, negative = inhibition [4] 19.7% [at 30.8 µM] | activation [5] 16.2% [at 30.8 µM]

CC(C)(C)NC(=O)NC(=O)CN1CCN(S(=O)(=O)c2ccc3c(c2)CCCC3)CC1
inactive: Potency [1] | activation [2] -5.51% [at 17.1 µM, percent relative to cAMP agonist control] | Potency [3] | activity change, negative = inhibition [4] -44% [at 30.8 µM] | activation [5] 6.75% [at 30.8 µM]

COc1cc(/C=N/NC(=O)c2ccccc2O)ccc1OCC(=O)Nc1ccccc1
inactive: Potency [1] | activation [2] -7.34% [at 17.1 µM, percent relative to cAMP agonist control] | Potency [3] | activity change, negative = inhibition [4] 0.781% [at 30.8 µM] | activation [5] 13.4% [at 30.8 µM]

Cc1[nH]c2ccc(C(=O)OC(C)C(=O)N(C)c3ccccc3)cc2c1C (stereo not given)
inactive: Potency [1] | Potency [2] | Potency [3] | Potency [4] | Potency [5]

Cc1onc(-c2c(F)cccc2Cl)c1C(=O)OCc1cnc(Cl)s1
active: Potency [3] 26.9 µM
inactive: Potency [1] | Potency [2] | Potency [4] | Potency [5]

COc1ccccc1Cc1c(-c2ccco2)nc2cc(C)c(Br)c(C)n12
inactive: Potency [1] | activation [2] 3.49% [at 17.1 µM, percent relative to cAMP agonist control] | Potency [3] | activity change, negative = inhibition [4] -0.951% [at 30.8 µM] | activation [5] 13.6% [at 30.8 µM]

Cc1cc(NS(=O)(=O)c2ccc(Nc3nc(-c4ccc(O)cc4)cs3)cc2)no1
inactive: Potency [1] | Potency [2] | Potency [4] | Potency [5]
active: Potency [3] 26.9 µM

CC[C@@H]1CC=C[C@H]2[C@H]1C(=O)N(Cc1ccccc1)[C@H]2c1ccc(C(F)(F)F)cc1
inactive: Potency [1] | Potency [2] | Potency [3] | Potency [4] | Potency [5]

CC1(C)C=Cc2cc(-c3coc4cc(O)cc(O)c4c3=O)cc(O)c2O1
inactive: Potency [1] | Potency [2] | Potency [3] | Potency [4] | Potency [5]

CCOc1ccccc1Cn1c(=O)oc2ccc(C)cc21
inactive: Potency [1] | Potency [2] | Potency [3] | Potency [4] | Potency [5]

CCOC(=O)C1=C(C)N=c2s/c(=C/c3cccc([N+](=O)[O-])c3O)c(=O)n2C1c1ccccc1 (stereo not given)
inactive: Potency [1] | Potency [2] | Potency [3] | Potency [4] | Potency [5]

Cc1ccc2oc(=O)n(Cc3ccccc3OC(C)C)c2c1
inactive: Potency [1] | Potency [2] | Potency [4] | Potency [5]
active: Potency [3] 7.57 µM

N#CCC(=O)Nc1ccc(C(=O)OCC(=O)Nc2ccc3ccccc3c2)cc1
inactive: Potency [1] | Potency [2] | Potency [3] | Potency [4] | Potency [5]

CCN(C(=O)c1noc2c1COc1ccc(C)cc1-2)c1cccc(C)c1
inactive: Potency [1] | Potency [2] | Potency [3] | Potency [4] | Potency [5]

CCC(=C(c1ccc(OC)cc1)c1ccc(OC)cc1)c1cn(CC(O)CN2CCN(C)CC2)c2ccccc12 (stereo not given)
inactive: Potency [1] | activation [2] 8.96% [at 17.1 µM, percent relative to cAMP agonist control] | Potency [3] | activity change, negative = inhibition [4] -21.5% [at 30.8 µM] | activation [5] 25.5% [at 30.8 µM]

CCOc1cc(/C=N/NC(=O)CSc2nncn2C)ccc1OC(=O)c1ccc(Cl)cc1
inactive: Potency [1] | activation [2] 6.27% [at 17.1 µM, percent relative to cAMP agonist control] | Potency [3] | activity change, negative = inhibition [4] 0.431% [at 30.8 µM] | activation [5] 9.31% [at 30.8 µM]

O=C(Cc1ccc(Cl)cc1)N/N=C/c1ccc(O)c(O)c1
inactive: Potency [1] | Potency [2] | Potency [3] | Potency [4] | Potency [5]

Cc1cc(N2CCN(c3cccc(C(F)(F)F)c3)CC2)n2nc(-c3ccccc3C)nc2n1
inactive: Potency [1] | Potency [2] | Potency [3] | Potency [4] | Potency [5]

CCOc1cccc(C(=O)Nc2ccc3oc(Cc4ccc(Cl)cc4)nc3c2)c1
inactive: Potency [1] | activation [2] 0% [at 17.1 µM, percent relative to cAMP agonist control] | Potency [3] | activity change, negative = inhibition [4] -8.02% [at 30.8 µM] | activation [5] 18.7% [at 30.8 µM]

O=C(CCN1C(=O)S/C(=C\c2ccc(Cl)cc2)C1=O)Nc1ccc(C(=O)O)cc1
inactive: Potency [1] | Potency [2] | Potency [3] | Potency [4] | Potency [5]

Cc1nnc(Sc2cc(NCCCO)c([N+](=O)[O-])c3nonc23)s1
active: Potency [5] 8.91 µM
inactive: Potency [1] | activation [2] 3.11% [at 17.1 µM, percent relative to cAMP agonist control] | Potency [3] | activity change, negative = inhibition [4] 1.69% [at 30.8 µM]

CC1=NCCN1S(=O)(=O)c1c(C(C)C)cc(C(C)C)cc1C(C)C
inactive: Potency [1] | Potency [2] | Potency [3] | Potency [4] | Potency [5]

CNc1ccc(/C=C/C(=O)c2ccc(C)cc2)cc1[N+](=O)[O-]
inactive: Potency [1] | activation [2] -1.81% [at 17.1 µM, percent relative to cAMP agonist control] | Potency [3] | activity change, negative = inhibition [4] 16.3% [at 30.8 µM] | activation [5] 21% [at 30.8 µM]

O=S(=O)(O)c1ccc(NN=Cc2ccccc2O)cc1
inactive: Potency [1] | activation [2] -8.55% [at 17.1 µM, percent relative to cAMP agonist control] | Potency [3] | activity change, negative = inhibition [4] 3.2% [at 30.8 µM] | activation [5] 20.1% [at 30.8 µM]

Cc1ccc(Cl)cc1NS(=O)(=O)c1ccccc1
inactive: Potency [1] | activation [2] 2.77% [at 17.1 µM, percent relative to cAMP agonist control] | Potency [3] | activity change, negative = inhibition [4] 0.85% [at 30.8 µM] | activation [5] 7.24% [at 30.8 µM]

CCCCN1CC(c2nc3ccccc3n2CCCCOc2cc(C)cc(C)c2)CC1=O (stereo not given)
inactive: Potency [1] | Potency [2] | Potency [3] | Potency [4] | Potency [5]

O=C1CC(c2c(F)cccc2Cl)c2c(ccc3ccccc23)N1 (stereo not given)
inactive: Potency [1] | Potency [2] | Potency [3] | Potency [4] | Potency [5]

Cc1[nH]n(-c2ccccc2)c(=O)c1C(c1ccc(C(=O)O)cc1)c1c(C)[nH]n(-c2ccccc2)c1=O
inactive: Potency [1] | Potency [2] | Potency [3] | Potency [4]
active: Potency [5] 1.78 µM

CC(C)C[C@H]1COCCS(=O)(=O)N1Cc1cccc(Cl)c1
inactive: Potency [1] | activation [2] 5.51% [at 17.1 µM, percent relative to cAMP agonist control] | Potency [3] | activity change, negative = inhibition [4] -14.3% [at 30.8 µM] | activation [5] 2.08% [at 30.8 µM]

C/C(CC(=O)N1CCCC1)=N\NC(=O)c1cc2ccccc2cc1O
inactive: Potency [1] | Potency [2] | Potency [3] | Potency [4] | Potency [5]

COc1ccccc1-n1c(C)c(C(=O)O)c2cc(OC)c3ccccc3c21
inactive: Potency [1] | Potency [2] | Potency [4] | Potency [5]
active: Potency [3] 47.8 µM

COc1ccccc1Cc1c(-c2ccco2)nc2c(C)cc(Br)cn12
inactive: Potency [1] | activation [2] 7.54% [at 17.1 µM, percent relative to cAMP agonist control] | Potency [3] | activity change, negative = inhibition [4] -14.6% [at 30.8 µM] | activation [5] 13.2% [at 30.8 µM]

COc1cc(/C=C2/SC(=S)N(c3c(C)n(C)n(-c4ccccc4)c3=O)C2=O)ccc1O
inactive: Potency [1] | activation [2] 9.4% [at 17.1 µM, percent relative to cAMP agonist control] | Potency [3] | activity change, negative = inhibition [4] -24.4% [at 30.8 µM] | activation [5] 11.7% [at 30.8 µM]

— PubChem BioAssay (NCATS)
